Here are results for five compounds from PubChem BioAssay.

The source made the active and inactive calls. Unless noted, no rule for the calls is given here.

The nature of assay [1]: compounds binding Alexa647 anti-His antibody – biochemical, small-molecule microarray, 635 nm fluorescence, artefact control for SMM control protein annotation, primary screen (AID 1128).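 Also: score merges feature fluorescence with signal-to-noise for each printed compound spot.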 The following applies: higher = more signal.
Assay [2] concerns Human papillomavirus type 1a E7 protein (residues 1-88). Description: HPV1a E7 small-molecule binders, primary screen, biochemical, small-molecule microarray, residues 1-88, 635 nm (AID 1129). Conditions: small-molecule microarray binding, fluorescence 635 nm; higher = more signal.
Assay [3] concerns the target Focal adhesion kinase 1 (Homo sapiens) (UniProt Q05397). Description: PTK2 protein binding on printed compound slides – biochemical, small-molecule microarray, 635/667 nm fluorescence, BSA, DTT, primary screen (AID 1130).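 Also: composite of spot emission at 667 nm and signal to noise over triplicate slides.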 Conditions: 635 nm fluorescence, higher = more signal.
For assay [4], the system named is Fibrinogen (Alexa647-labelled). The assay is described as follows: Alexa647-fibrinogen binding to printed small molecules – biochemical, small-molecule microarray, 635/667 nm fluorescence, artefact control for SMM control-protein annotation, profiling panel (AID 1131).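 Also: z-score merges 667 nm fluorescence with per-spot signal-to-noise over triplicate slides.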 Conditions: fibrinogen-A647 binding fluorescence, higher = more signal.
The target of assay [5] is Follistatin (Homo sapiens) (UniProt P19883). The assay is described as follows: FST protein binding to printed compounds – biochemical, small-molecule microarray, 635/667 nm fluorescence, primary screen (AID 1132). Conditions: 635 nm fluorescence, higher = more signal.
The target in assay [6] is Fibroblast growth factor 2 (Homo sapiens) (UniProt P09038). The assay is described as follows: basic fibroblast growth factor binding to printed compounds – biochemical, small-molecule microarray, 635/667 nm fluorescence, primary screen (AID 1133). The following applies: FGF2, fluorescence 635/667, higher = more signal.
Assay [7] in a line: JC-1 mitochondrial potential readout, lung cancer cells – cell-based, A549, JC-1 fluorescence, basal, 24 h, 100 nL, profiling panel (AID 1138).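 Also: A549 lung adenocarcinoma cells under basal conditions with no added stimulus; test concentration not given here.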 The following applies: higher = more signal.
The next assay relates to Lefty1. The assay is described as follows: Lefty1 protein binding to printed compounds – biochemical, small-molecule microarray, 635/667 nm fluorescence, primary screen (AID 1139). The following applies: fluorescence 635/667, higher = more signal.
In assay [8] the test system is wheat germ agglutinin (Triticum aestivum), Alexa647-labelled. The assay is described as follows: Alexa647-WGA lectin binding to printed small molecules – biochemical, small-molecule microarray, 635/667 nm fluorescence, artefact control for SMM control-protein annotation, profiling panel (AID 1140).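 Also: score merges 667 nm feature emission with signal to noise over triplicate slides.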 Conditions: WGA-A647 binding, 635 nm fluorescence, higher = more signal.

In assay [9] the target is Luciferin 4-monooxygenase (Photinus pyralis) (UniProt P08659). The assay is described as follows: inhibition of purified Photinus pyralis luciferase – biochemical, luminescence, purified enzyme, 2006 set, primary screen (AID 1141).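 Also: cell-free assay with purified firefly luciferase at 100 ng per well in PBS; test concentration not given here.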 The following applies: purified firefly luciferase, SteadyGlo luminescence, 30 min; higher = more signal, called active from +8 up or from −8 down.

Assay [10] relates to Wnt5a (protein binding on small-molecule microarray). Description: small molecules binding Wnt5a protein – biophysical, small-molecule microarray, 635/667 nm fluorescence, primary screen (AID 1142).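 Also: fluorescence read at 667 nm with signal to noise per printed feature.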 Conditions: 635 nm fluorescence, higher = more signal.
A short description of assay [11]: ATP-based viability of Huh7 replicon cells – cell-based, CellTiter-Glo luminescence, basal, 48 h, cytotoxicity control for HCV replication inhibitor project, primary screen (AID 1143).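 Also: Huh7 hepatoma cells carrying a hepatitis C replication reporter with no stimulus; test concentration not given here.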 The following applies: higher = more signal, called active from +8 up or from −8 down.
The nature of assay [12]: Pseudomonas biofilm growth suppression – PAO1 strain, BacTiter-Glo luminescence, LB-PBS, primary screen (AID 1144). Conditions: P. aeruginosa PAO1 biofilm, 12 h, higher = more signal.
Assay [13] is described as follows: basal CRE-LacZ reporter activity in PC12 – cell-based, unstimulated, primary screen (AID 1145). Conditions: no forskolin, luminescence, 4.5 h, higher = more signal, called active from +8 up or from −8 down.
Assay [14] can be described thus: forskolin-driven CRE-LacZ activity in PC12 – cell-based, CRE-LacZ reporter, forskolin-stimulated, primary screen (AID 1146).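 Also: PC12 cells with 6xCRE LacZ reporter stimulated by forskolin 10 µM; beta-galactosidase reporter signal reflecting CREB driven transcription.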 Conditions: luminescence, 4.5 h, higher = more signal, called active from +8 up or from −8 down.
Assay [15] concerns the target Streptavidin (Streptomyces avidinii) (UniProt P22629). The assay is described as follows: compounds binding control protein streptavidin – biophysical, small-molecule microarray, 635/667 nm fluorescence, artefact control for SMM compound annotation, primary screen (AID 1147).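 Also: signal reflects streptavidin binding to arrayed compounds as a control protein.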 Conditions: higher = more signal.
Assay [16] can be described thus: probe aInhba binding on compound microarray – biochemical, small-molecule microarray, 635/667 nm fluorescence, primary screen (AID 1148).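 Also: score merges 667nm spot fluorescence with signal-to-noise for antibody binding to printed compounds.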 The following applies: higher = more signal.
Assay [17] concerns the target Torsin-1A (Homo sapiens) (UniProt O14656). The assay is described as follows: TOR1A wild-type binding on microarray – cell lysate, small-molecule microarray, lysate, 635/667 nm, primary screen (AID 1149). The following applies: COS7 hTOR1A-WT lysate, 635 nm fluorescence, higher = more signal.
Assay [18] has the same target. Description: torsin A mutant lysate binding on microarrays – cell lysate, small-molecule microarray, COS7 lysate, 635/667 nm fluorescence, primary screen (AID 1150).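 Also: score pools 667 nm emission and signal to noise measuring lysate protein binding.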 Conditions: COS7 hTOR1A mutant lysate, 635 nm fluorescence, higher = more signal.
The subject of assay [19] is Sonic hedgehog protein (Shh). Description: Sonic hedgehog microarray binding compounds – biochemical, small-molecule microarray, 635/667 nm fluorescence, primary screen (AID 1151).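 Also: Shh protein binding to compounds spotted on small-molecule microarray slides; score combines spot fluorescence intensity with signal-to-noise across triplicate slides.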 The following applies: 635 nm fluorescence, higher = more signal.

Streptavidin (Streptomyces avidinii), sequence (P22629 whole entry, looked up): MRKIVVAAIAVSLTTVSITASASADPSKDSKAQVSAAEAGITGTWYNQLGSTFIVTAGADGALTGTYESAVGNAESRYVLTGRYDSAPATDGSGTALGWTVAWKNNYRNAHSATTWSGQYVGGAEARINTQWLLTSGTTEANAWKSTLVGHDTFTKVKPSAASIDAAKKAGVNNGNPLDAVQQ
Focal adhesion kinase 1 (Homo sapiens), sequence (Q05397 whole entry, looked up): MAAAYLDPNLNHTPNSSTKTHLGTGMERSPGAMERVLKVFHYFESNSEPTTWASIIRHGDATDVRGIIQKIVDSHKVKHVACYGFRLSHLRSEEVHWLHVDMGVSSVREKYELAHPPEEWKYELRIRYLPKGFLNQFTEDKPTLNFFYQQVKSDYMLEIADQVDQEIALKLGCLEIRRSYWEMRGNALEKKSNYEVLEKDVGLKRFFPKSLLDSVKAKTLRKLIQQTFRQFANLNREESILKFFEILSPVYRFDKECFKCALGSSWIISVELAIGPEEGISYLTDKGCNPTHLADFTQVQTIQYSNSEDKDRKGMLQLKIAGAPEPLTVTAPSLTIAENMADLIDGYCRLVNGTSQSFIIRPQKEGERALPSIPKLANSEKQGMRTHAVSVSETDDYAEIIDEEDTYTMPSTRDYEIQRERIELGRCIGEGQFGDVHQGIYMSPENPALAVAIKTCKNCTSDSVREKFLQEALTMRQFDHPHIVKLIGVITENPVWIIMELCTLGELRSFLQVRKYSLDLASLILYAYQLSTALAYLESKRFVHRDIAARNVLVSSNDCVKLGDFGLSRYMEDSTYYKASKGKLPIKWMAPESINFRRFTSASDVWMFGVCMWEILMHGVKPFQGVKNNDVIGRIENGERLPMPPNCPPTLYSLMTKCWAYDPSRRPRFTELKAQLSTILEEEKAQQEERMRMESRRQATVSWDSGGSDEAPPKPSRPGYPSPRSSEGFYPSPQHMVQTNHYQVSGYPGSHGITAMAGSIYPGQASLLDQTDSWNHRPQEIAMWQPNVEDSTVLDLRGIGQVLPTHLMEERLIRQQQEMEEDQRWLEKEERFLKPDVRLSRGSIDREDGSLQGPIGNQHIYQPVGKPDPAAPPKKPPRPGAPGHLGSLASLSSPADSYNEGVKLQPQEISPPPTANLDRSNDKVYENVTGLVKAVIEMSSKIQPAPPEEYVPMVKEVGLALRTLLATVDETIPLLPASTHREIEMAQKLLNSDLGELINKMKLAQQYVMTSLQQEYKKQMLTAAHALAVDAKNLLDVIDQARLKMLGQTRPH
Follistatin (Homo sapiens), sequence (P19883 whole entry, looked up): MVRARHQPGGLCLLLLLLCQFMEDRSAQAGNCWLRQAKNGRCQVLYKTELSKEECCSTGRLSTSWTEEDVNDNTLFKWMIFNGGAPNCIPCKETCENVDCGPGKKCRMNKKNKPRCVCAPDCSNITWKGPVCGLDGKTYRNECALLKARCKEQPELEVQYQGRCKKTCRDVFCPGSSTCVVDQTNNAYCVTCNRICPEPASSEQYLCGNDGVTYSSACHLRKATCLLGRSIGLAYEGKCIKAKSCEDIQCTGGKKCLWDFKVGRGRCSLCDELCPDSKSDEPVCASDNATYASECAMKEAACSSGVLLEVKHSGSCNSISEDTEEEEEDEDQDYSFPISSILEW
Luciferin 4-monooxygenase (Photinus pyralis), sequence (P08659 whole entry, looked up): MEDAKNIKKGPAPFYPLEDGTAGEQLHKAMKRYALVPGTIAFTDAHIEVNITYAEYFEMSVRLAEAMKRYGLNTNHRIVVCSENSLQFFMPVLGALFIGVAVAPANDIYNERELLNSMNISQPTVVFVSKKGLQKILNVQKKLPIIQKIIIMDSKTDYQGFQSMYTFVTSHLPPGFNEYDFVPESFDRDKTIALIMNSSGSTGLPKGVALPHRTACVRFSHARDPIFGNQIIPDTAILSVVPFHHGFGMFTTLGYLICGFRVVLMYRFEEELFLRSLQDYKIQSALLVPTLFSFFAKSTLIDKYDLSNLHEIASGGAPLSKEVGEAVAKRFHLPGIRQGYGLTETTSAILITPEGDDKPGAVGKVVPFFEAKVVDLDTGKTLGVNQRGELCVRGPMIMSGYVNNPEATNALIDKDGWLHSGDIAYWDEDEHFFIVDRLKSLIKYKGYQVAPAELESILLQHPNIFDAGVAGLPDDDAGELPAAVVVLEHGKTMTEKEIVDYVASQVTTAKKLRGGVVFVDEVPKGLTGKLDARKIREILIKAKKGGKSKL
Torsin-1A (Homo sapiens), sequence (O14656 whole entry, looked up): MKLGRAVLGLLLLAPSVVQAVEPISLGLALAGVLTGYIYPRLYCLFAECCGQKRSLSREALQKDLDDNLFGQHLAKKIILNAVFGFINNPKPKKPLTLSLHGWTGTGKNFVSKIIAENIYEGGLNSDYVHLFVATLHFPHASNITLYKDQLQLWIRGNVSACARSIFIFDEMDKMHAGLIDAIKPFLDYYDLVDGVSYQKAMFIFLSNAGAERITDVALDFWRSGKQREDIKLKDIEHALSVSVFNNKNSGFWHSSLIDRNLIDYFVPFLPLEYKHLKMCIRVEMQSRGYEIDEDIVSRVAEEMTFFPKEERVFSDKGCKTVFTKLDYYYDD
Fibroblast growth factor 2 (Homo sapiens), sequence (P09038 whole entry, looked up): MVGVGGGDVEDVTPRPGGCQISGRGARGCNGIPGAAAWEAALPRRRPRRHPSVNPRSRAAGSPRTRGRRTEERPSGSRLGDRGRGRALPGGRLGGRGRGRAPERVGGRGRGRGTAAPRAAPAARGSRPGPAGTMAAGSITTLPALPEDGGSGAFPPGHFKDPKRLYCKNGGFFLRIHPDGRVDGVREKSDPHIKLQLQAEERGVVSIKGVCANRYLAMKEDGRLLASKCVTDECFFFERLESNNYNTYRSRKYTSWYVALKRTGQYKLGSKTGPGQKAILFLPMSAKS

Take `C[C@H](ON=C1[C@H]2CCn3c(=O)n(-c4ccccc4)c(=O)n3[C@H]2[C@H](O)[C@@H]2O[C@H]12)c1cn([C@H](CO)Cc2ccccc2)nn1`: the composite z-score in [1] is -0.692; in [2] it was 0.588; in [3], 0.273; in assay [4] it was 0.985; in [5] it was 0.3; in [6], 0.646. Moreover, the composite z-score in the assay with Lefty1 was 0.572; in [8] it was 0.742; in assay [10], 0.087; in assay [15] it was 1.19; in assay [16], -0.154; with Torsin-1A (Homo sapiens) [17] it was 0.421. Moreover, the composite z-score came out at 0.295 with Torsin-1A (Homo sapiens) [18] and 0.248 in assay [19]. Further, the z-score in assay [7] is -0.717; in assay [9], -0.0281 (inactive); in assay [11], 1.92 (inactive); in [12], 0.285 (inactive); in [13] it was -0.324 (inactive); in assay [14] it was 0.578 (inactive).

With `O=C1C[C@@H](O)[C@@H](O)[C@@H]2[C@@H]3C(=O)N(C[C@@H]4CCCO4)C(=O)[C@@H]3CC[C@H]12`, the composite z-score is 0.284 in assay [1]; 0.569 in assay [2]; -0.266 in assay [3]; 0.684 in [4]; 0.236 in assay [5]; 0.538 in [6]. Also, the composite z-score with Lefty1 is 0.548; in assay [8] it was 0.085; in assay [10] it was 0.288; in assay [15], 0.168; in assay [16] it was -0.128; in the assay with Torsin-1A (Homo sapiens) [17], 0.34. Further, the results for the composite z-score (with Torsin-1A (Homo sapiens) [18]; in [19]) were 0.068 and 0.46, respectively. Further, the z-score was 0.991 in [7]; -0.635 (inactive) in [9]; 0.114 (inactive) in assay [11]; 0.54 (inactive) in [12]; 0.517 (inactive) in [13]; -0.105 (inactive) in assay [14].

With `CCOC(=O)[C@H](CC(C)C)NC(=O)CCC1CC(OC(=O)NCCc2ccc(F)cc2)CC2(CCCC(COC(=O)NCCOc3ccccc3)O2)O1` (stereo not given in full), the composite z-score in assay [1] was 0.744; in [2] it was 0.698; in [3] it was 0.231; in assay [4] it was 0.985; in [5], 0.826; in assay [6], 0.692. The composite z-score in the assay on Lefty1 turned out to be 1.35; in assay [8], 0.394; in assay [10], 0.32; in [15], 0.939; in [16], 0.336; in the assay with Torsin-1A (Homo sapiens) [17] it was 0.0137. Besides, the composite z-score with Torsin-1A (Homo sapiens) [18] stood at 0.15; in [19], 1.01. Besides, the z-score in [7] was 0.0542; in assay [9] it was 0.96 (inactive); in assay [11] it was -1.81 (inactive); in assay [12] it was -0.446 (inactive); in assay [13], 0.469 (inactive); in assay [14], 0.127 (inactive).

As to `Cc1cc2c(nc1C)CCCN2CC(O)CN1CCCc2nc(C)c(C)cc21`, the composite z-score in assay [1] is 1.92; in [2] it was -0.0317; in [3], 0.281; in assay [4] it was -0.575; in assay [5], 0.817; in [6], 1.06. The composite z-score in the assay with Lefty1 was 0.454; in [8], 0.562; in [10] it was 0.424; in assay [15] it was 0.209; in [16], 0.141; in the assay with Torsin-1A (Homo sapiens) [17], 0.482. Moreover, the composite z-score with Torsin-1A (Homo sapiens) [18] amounted to 1.95; in assay [19] it was 0.639. Moreover, the z-score is -0.685 in assay [7]; 0.723 (inactive) in [9]; 0.135 (inactive) in assay [11]; 0.051 (inactive) in assay [12]; -0.704 (inactive) in [13]; -0.875 (inactive) in [14].

For `CC(C)CON=C1C[C@@H](O)[C@@H](O)[C@@H]2[C@@H]3C(=O)N(c4ccc(F)cc4F)C(=O)[C@@H]3CC[C@H]12`, the composite z-score in assay [1] was determined as 0.686; in [2] it was 1.11; in [3], 0.436; in [4], 0.424; in assay [5] it was 0.714; in assay [6], 0.375. Moreover, the composite z-score in the assay on Lefty1 was 1.13; in [8], 0.221; in [10], 0.0062; in [15], 0.9; in assay [16], -0.243; with Torsin-1A (Homo sapiens) [17], 0.224. The composite z-score with Torsin-1A (Homo sapiens) [18] was -0.0086; in assay [19], 1.25. Further, the z-score in [7] is -0.229; in assay [9] it was 0.819 (inactive); in assay [11] it was -0.86 (inactive); in assay [12], -0.359 (inactive); in assay [13] it was -1.29 (inactive); in assay [14], -0.907 (inactive).
